ChEMBL document CHEMBL4513216, “Probing the Open Global Health Chemical Diversity Library for Multistage-Active Starting Points for Next-Generation Antimalarials” (ACS Infect Dis, 2020)
About 8,600 (12%) of roughly 69,000 compounds showed an effect of 50% or more. For the sample, strong results were picked, then their nearest neighbours and some compounds at random.

Each compound was assayed on Plasmodium berghei (assay: Screen against P. berghei liver stage (PbLuc), transformed with Luciferase, at 10uM). Details: tested at 10 uM.
Type: functional, HepG2
`N#Cc1ccc(NCc2cccc(COC3CCOCC3)c2)nc1` was tested, and the INHIBITION was 7.58%.
Work on `CCOC1COC2(CCN(c3ncc(C)cn3)CC2)C1` (stereo unspecified) yielded an INHIBITION of 10.6%.
`CC(C)CNC(=O)[C@H]1CCS(=O)(=O)[C@@H]2CN(c3ncccn3)C[C@H]12` gave an INHIBITION of 35.8%.
In the case of `Cc1nn(C)c(N(C)C)c1CNCc1ccnc(N2CCCCC2)c1`, the INHIBITION is reported as -56.7%.
For `CCn1c(CN(C)C(=O)c2ccc(N(C)C)nc2)nc2ccccc21`, the INHIBITION was -17.4%.
`CC(NCc1cn(CCC(N)=O)c2ccccc12)c1nncn1C` (stereo unspecified) was tested, and the INHIBITION was 32.7%.
Compound `CC(C)c1nccn1-c1cccc(C2CCCN(S(=O)(=O)N(C)C)C2)n1` (stereo unspecified) has an INHIBITION of 50.1%.
`CC(C)(O)CCc1cccc(C(=O)N2CCC3(CCOCC3)CC2)c1` showed an INHIBITION of -147%.
Work on `CS(=O)(=O)N1CCc2c(nnn2CC2CC2)C1COCC1CC1` (stereo unspecified) yielded an INHIBITION of 58.5%.
In the case of `CCN(Cc1ccc(O)c(C(=O)O)c1)CC1CCOCC1`, the INHIBITION is reported as 7.65%.
With `Cn1nc(C2CCNC2)c2c(C(=O)NCC(F)(F)F)cc(C3CC3)nc21` (stereo unspecified) the INHIBITION was 47.4%.
With `CC(C)n1cnnc1CN1CCC2(CCCN(C3CCCCC3)C2=O)C1` (stereo unspecified) the INHIBITION was -64.1%.
Compound `COCCC(=O)N1CC2(CCN(c3ccccc3)C2)C1` has an INHIBITION of 12.1%.
`Cc1cnc(CN(C)C(=O)C23CNCC2CNC3)[nH]1` (stereo unspecified) gave an INHIBITION of 58.4%.
Compound `COc1cccc(-c2noc(-c3ccc(NCCCO)nc3)n2)c1OC` has an INHIBITION of 43.9%.
`Cc1c(C(=O)NCCC(=O)N2CCCC2)cccc1-c1ccccn1` gave an INHIBITION of 71.4%.
`CC(C)Oc1ncnc2c1CCN(C(=O)c1cccn1C)CC2` was tested, and the INHIBITION was 7.39%.
For `Clc1ccc(-c2nnc(CNCCn3cccn3)o2)c(Cl)c1`, the INHIBITION was -38.2%.
Compound `O=C(Cc1ccccn1)N1CCN(C(=O)CC2CCCCC2)CC1` has an INHIBITION of 13.6%.
`NC1CCc2nc(-c3ccncc3)nc(Nc3cccc(F)c3)c2C1` (stereo unspecified) showed an INHIBITION of 90.35%.
Compound `CNC(=O)NCC1CCC2(CCN(C(=O)c3ccccn3)CC2)CO1` (stereo unspecified) has an INHIBITION of 35.8%.
`CC1CCc2n[nH]c(C(=O)NCCCc3ccco3)c2C1` (stereo unspecified) was tested, and the INHIBITION was 6.32%.
In the case of `CN(C)C1COC2(CCN(C(=O)c3cccc(Cl)c3)CC2)C1` (stereo unspecified), the INHIBITION is reported as -9.74%.
In the case of `CCOCCN1CCN([C@@H]2c3ccccc3C3(CCNCC3)[C@H]2O)CC1`, the INHIBITION is reported as 29.4%.
Compound `Cc1oc(C(=O)O)cc1S(=O)(=O)Nc1cc(F)ccc1F` has an INHIBITION of 21%.
`CC(C)Oc1ncccc1CNC(=O)N1CCSCC1` was tested, and the INHIBITION was 9.14%.
`CC(=O)NCCCNC(=O)Nc1ccccc1-n1nc(C)cc1C` showed an INHIBITION of 9.06%.
For `O=C(NC1CC1)c1ccnc(N2CCOC(c3ccc(Cl)cc3)C2)c1` (stereo unspecified), the INHIBITION was 67.7%.
`CC(C)Nc1ccc2nc(C3CCN(C(C)C)CC3)nn2c1` showed an INHIBITION of -7.35%.
`CCCNC(=O)C1CCN(Cc2csc(C(C)C)n2)CC1` gave an INHIBITION of 42%.
`Cc1nc(C)c(C(=O)NCCNc2ncccc2C#N)s1` gave an INHIBITION of 13.3%.
Work on `CC(Nc1cccc(CN2CCOC2=O)c1)C(=O)NC(=O)NC(C)(C)C` (stereo unspecified) yielded an INHIBITION of 3.75%.
`CCCS(=O)(=O)N1C[C@@H]2C[C@H](C(=O)N3CCCC3)[C@H](C1)O2` was tested, and the INHIBITION was 35.8%.
`O=c1occ(CN2CCCCCC2)c(O)c1CN1CCCCCC1` showed an INHIBITION of 25.8%.
Work on `Cc1cccc(N2CCC3(CCN(Cc4ccccn4)CC3)CC2)n1` yielded an INHIBITION of 15.3%.
Work on `O=C(CCc1ccco1)NS(=O)(=O)Cc1ccon1` yielded an INHIBITION of 64%.
In the case of `Cc1ccc(C(=O)N2CCOC(c3nc(-c4ncccn4)no3)C2)cc1` (stereo unspecified), the INHIBITION is reported as 11.1%.
`Cc1cnc(CC2COCCN(C(=O)CN3CCCCC3)C2)cn1` (stereo unspecified) showed an INHIBITION of 30.4%.
For `CCOCCC(=O)N1CCCC(c2cc(C(F)(F)F)[nH]n2)C1` (stereo unspecified), the INHIBITION was 7.97%.
With `CN(C)c1cnn(CC(=O)N2Cc3ccccc3C2)c(=O)c1` the INHIBITION was 31.4%.
In the case of `CCn1cc(CN2CCCC2c2nc(C(C)C)no2)cc1C#N` (stereo unspecified), the INHIBITION is reported as 25.8%.
With `COCc1noc(CCNc2ncnc3c2CCNCC3)n1` the INHIBITION was -58%.
Compound `Cn1cc(CN2CCC3(CC2)CCN(C(=O)c2cscn2)C3)cn1` has an INHIBITION of 38.5%.
`COc1cccc(N2CCN(CC(O)c3cc(C)sc3C)CC2)c1` (stereo unspecified) gave an INHIBITION of 63.1%.
`O=C(CC1=CSC2=NCCN12)N1CCCC(CCc2cccc(F)c2)C1` (stereo unspecified) gave an INHIBITION of 68.5%.
For `Cc1ccc2oc(C(=O)N3CCCC(n4ccnc4C)C3)cc2n1` (stereo unspecified), the INHIBITION was 20.33%.
Work on `Cc1cc(C)c(CNC(=O)NCc2ccc3c(c2)OCCO3)c(=O)[nH]1` yielded an INHIBITION of -54.6%.
For `O=C(NCCN1CCOCC1)c1cnc(Cc2ccc(F)cc2)s1`, the INHIBITION was 63.7%.
`Cn1cc(CN2CCc3ccc(=O)n(Cc4ccncc4)c3CC2)cn1` gave an INHIBITION of 20.6%.
With `CCc1nccn1-c1cncc(C2CCCN2)n1` (stereo unspecified) the INHIBITION was 51.7%.
`Cc1ccccc1CN(C)C(=O)CN1CCOC(Cn2cccn2)C1` (stereo unspecified) showed an INHIBITION of -4.16%.
`Cc1nn(C)c(C)c1C(=O)NCc1cccnc1OC1CCCC1` gave an INHIBITION of 37.6%.
For `Cc1cccnc1CCNCC1(O)CCCN(CC2CCCCC2)C1=O` (stereo unspecified), the INHIBITION was 25.8%.
Compound `Cc1ccc(N(C)[C@@H]2CC[C@@H]3CN(C(=O)CC4CCOCC4)C[C@@H]32)nn1` has an INHIBITION of -16%.
`Cc1c(S(=O)(=O)N2CCCCC2c2nnc(-c3cccs3)o2)cnn1C` (stereo unspecified) was tested, and the INHIBITION was -11.28%.
For `COCc1nc(C(=O)NS(=O)(=O)c2ccc(C)c(C)c2)cs1`, the INHIBITION was -1.7%.
`Cc1ncsc1CN1C[C@@H]2CC[C@H]1CN(Cc1ccccc1)C2` showed an INHIBITION of 15.5%.
Work on `CC(C)OCCCN(CC(=O)N1CCNCC1)C(=O)c1ccc(F)cc1` yielded an INHIBITION of 55.7%.
With `CC(C)=CCN1CCC2(CC1)c1ccccc1[C@@H](N1CCSCC1)[C@@H]2O` the INHIBITION was 56.5%.
With `Cc1nc(CCCNC(=O)C2CC(=O)N(C3CCCC3)C2)sc1C` (stereo unspecified) the INHIBITION was 44.7%.
In the case of `CN(C)CC(=O)N1CCCC2(CCN(c3ccccc3)C2=O)C1` (stereo unspecified), the INHIBITION is reported as -4.82%.
With `Cc1ccc(C(=O)N2CCN(Cc3ccc(C#N)cc3)CC2)n1C` the INHIBITION was 54.4%.
`CCS(=O)(=O)N1C[C@H]2CC[C@](O)(c3ccc(C)cc3)[C@H]2C1` showed an INHIBITION of -2.11%.
`CN1CCN(C2CCN(c3cnc4ccccc4n3)CC2)C1=O` was tested, and the INHIBITION was 76.5%.
In the case of `COc1ccc(Cl)cc1C(C(=O)O)N(C)Cc1ccon1` (stereo unspecified), the INHIBITION is reported as -73.6%.
For `NC(=O)CCn1cc(CNCCCc2ccncc2)c2ccccc21`, the INHIBITION was -71.1%.
`O=C(Cn1nc2ccccc2n1)N1CCCn2cncc2C1` gave an INHIBITION of 1.37%.
For `CNc1cc(N2CCCC2CNCc2csc(C(C)C)n2)ncn1` (stereo unspecified), the INHIBITION was 46.2%.
`Cc1nn(C)cc1C1CC(=O)Nc2c1cnn2C(C)(C)C` (stereo unspecified) gave an INHIBITION of -16.5%.
Compound `Cc1nn(C)c(Cl)c1C1CCCN1C(=O)c1ccc(N(C)C)nn1` (stereo unspecified) has an INHIBITION of 53.8%.
`O=S(=O)(c1ccc(N2CCCCC2)c2nonc12)N1CCCCC1` gave an INHIBITION of 30%.
For `CCCN1C[C@H](NC(=O)c2cc(C)no2)[C@@H](c2ccc(OC)cc2)C1`, the INHIBITION was 35.2%.
`c1cncc(CN2CC[C@H]3O[C@@H](COCC4CCOCC4)CC[C@H]32)c1` showed an INHIBITION of 33.4%.
In the case of `CSCc1cccc(S(=O)(=O)N2CCCC2)c1`, the INHIBITION is reported as 33.3%.
In the case of `Cc1c(C(=O)NC2CCCC2)nnn1-c1ccccc1`, the INHIBITION is reported as -133%.
Compound `CC(C)NC(=O)C(c1ccccc1)N1CCn2c(nnc2C2CC2)C1` (stereo unspecified) has an INHIBITION of 50.4%.
Work on `CC(C)CN1CCC2(Cc3ccccc3NC2=O)C1` (stereo unspecified) yielded an INHIBITION of 58.7%.
`Cc1oc(C)c(C(=O)N2CCCN(c3nccs3)CC2)c1C` was tested, and the INHIBITION was -21.7%.
For `O=C(NC1CC1)[C@@H]1C[C@@H]2CCN(Cc3ccccc3)C[C@H]2O1`, the INHIBITION was 29.9%.
`CS(=O)(=O)N1CCN(c2cc(-n3cccc3)ncn2)CC1` gave an INHIBITION of 38.3%.
`CCCC(=O)N1CCc2nc3cc(OC)c(OC)cc3c(=O)n2CC1` showed an INHIBITION of 44.1%.
In the case of `CN(CC1CC1)c1ccc2ccc(C(=O)NC3CCCCC3)cn12`, the INHIBITION is reported as 0.112%.
Work on `Cc1nc(CN2CCc3nc(N4CCCC4)nc(NC(C)C)c3C2)cs1` yielded an INHIBITION of 67.4%.
Work on `O=C(C1SCCc2sccc21)N1CCC(O)CC1` (stereo unspecified) yielded an INHIBITION of 20.1%.
Compound `CN1CCOCC2(CCCN(C(=O)c3cn(C)cn3)C2)C1` (stereo unspecified) has an INHIBITION of -57.7%.
`Cc1nc(CN2C[C@@H]3CN(C(=O)NC(C)C)C[C@@H]3C2=O)cs1` gave an INHIBITION of 11.3%.
`Cc1cc2ccccc2n1CC(=O)Nc1ccnn1CC1CCOC1` (stereo unspecified) gave an INHIBITION of 40.7%.
Compound `Cn1cnc2ccc(NC(=O)CC3CCN(C4CCCCC4)CC3)cc21` has an INHIBITION of 12.17%.
With `COCCC(=O)N1CCCC1c1csc(Nc2ncccn2)n1` (stereo unspecified) the INHIBITION was 36.7%.
`O=C(c1ccnnc1)N1C[C@H]2CN(Cc3cccc(F)c3)C(=O)[C@H]2C1` gave an INHIBITION of 34.6%.
For `Cc1cccc(C(C(=O)N(C)Cc2ccon2)N(C)C)c1` (stereo unspecified), the INHIBITION was 25.9%.
`COCc1cc(N(C)CCC(O)c2ccccc2)n2nccc2n1` (stereo unspecified) gave an INHIBITION of -27.3%.
With `Cc1cc(N(C)C)nc(N2CCN(C(C)c3nc(C)no3)CC2)n1` (stereo unspecified) the INHIBITION was -71.2%.
In the case of `Cc1cc(C)n(CC2CCCCN2C(=O)c2ccc(C(N)=O)cc2)n1` (stereo unspecified), the INHIBITION is reported as -10.6%.
`COc1ccc(CCN2CCCC(CN(C)Cc3ccc(C)o3)C2)cc1` (stereo unspecified) was tested, and the INHIBITION was 70.6%.
Work on `O=C(Cc1cccs1)N1CC[C@H]2[C@@H]1CCC(=O)N2c1cccnc1` yielded an INHIBITION of 30.7%.
`Cc1noc(-c2cccnc2N(C)Cc2cc(C)on2)n1` gave an INHIBITION of 50.8%.
With `COCCn1c(=O)n(Cc2ccccc2C)c2cc(C(=O)O)ccc21` the INHIBITION was 29%.
With `Cc1ccc(-c2nc(CN3CCN(C(=O)C4CC4)CC3)cs2)o1` the INHIBITION was -34%.
Work on `Cn1cc(Cl)cc1C(=O)N1CCN(Cc2cccs2)CC1` yielded an INHIBITION of -13.575%.
`Cc1nc2c(c(N[C@H](C(N)=O)C(C)C)n1)Cc1ccccc1OC2` gave an INHIBITION of -19.8%.
